The source made the active and inactive calls.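 How the source made its calls: active means average half-effect concentration of 10 µM or less in every one of the four cell panels; inactive means the rest.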
test system: H9c2; assay: cardiomyocyte survival under oxidative or metabolic stress – cell-based, panel, H9c2 and HL-1, H2O2, 2-deoxyglucose, ATP luminescence, SAR follow-up (AID 651642); details: H9c2/HL-1 cardiomyocyte 2-deoxyglucose damage, mean of runs, with 2-deoxyglucose

SMILES	outcome
COc1ccc2c(c1OC)C(=O)N1c3ccccc3C(=O)N(Cc3cccc(F)c3)C21 (configuration not stated)	inactive
CCNC(=O)c1cccc(NC(=O)c2cc(-c3cc(OC)c(OC)c(OC)c3)nc3ccccc23)c1	inactive
COC(=O)CNC(=O)c1cc(-c2cc(OC)c(OC)c(OC)c2)nc2ccccc12	inactive
COc1cc(-c2cc(C(=O)Nc3cccc(C(C)=O)c3)c3cc(Br)ccc3n2)cc(OC)c1OC	inactive
COc1cc(-c2cc(C(=O)NCC(=O)Nc3ccc(C(C)=O)cc3)c3ccccc3n2)cc(OC)c1OC	inactive
COc1ccc(NC(=O)CNC(=O)c2cc(-c3cc(OC)c(OC)c(OC)c3)nc3ccccc23)cc1	inactive
COc1cc(-c2cc(C(=O)Nc3cccc(C(=O)NCc4ccccc4)c3)c3ccccc3n2)cc(OC)c1OC	active
COc1ccc2c(c1OC)C(=O)N1c3ccccc3C(=O)N(Cc3ccccc3F)C21 (configuration not stated)	inactive
COc1ccc2c(c1OC)C(=O)N1c3ccccc3C(=O)N(Cc3ccccn3)C21 (configuration not stated)	inactive
COc1cc(-c2cc(C(=O)Nc3cccc(C(C)=O)c3)c3cc(C)ccc3n2)cc(OC)c1OC	inactive
COc1cc(-c2cc(C(=O)NCC(=O)O)c3ccccc3n2)cc(OC)c1OC	inactive
CCOC(=O)c1cccc(NC(=O)CNC(=O)c2cc(-c3cc(OC)c(OC)c(OC)c3)nc3ccc(C)cc23)c1	active
COc1ccc2c(c1OC)C(=O)N1c3ccccc3C(=O)N(Cc3c(Cl)cccc3Cl)C21 (configuration not stated)	inactive
CCOC(=O)c1cccc(NC(=O)c2cc(-c3cc(OC)c(OC)c(OC)c3)nc3ccc(C)cc23)c1	inactive
CCOC(=O)c1cccc(NC(=O)CNC(=O)c2cc(-c3cc(OC)c(OC)c(OC)c3)nc3ccc(OC)cc23)c1	active
COc1ccc2c(c1OC)C(=O)N1c3ccccc3C(=O)N(Cc3ccccc3)C21 (configuration not stated)	inactive

SMILES	outcome
COc1cc(-c2cc(C(=O)Nc3cccc(C(=O)NC4CC4)c3)c3ccccc3n2)cc(OC)c1OC	inactive
CCOC(=O)c1cccc(NC(=O)CNC(=O)c2cc(-c3cc(OC)c(OC)c(OC)c3)nc3ccccc23)c1	inactive
CCOC(=O)c1cccc(NC(=O)CNC(=O)c2cc(-c3cc(OC)c(OC)c(OC)c3)nc3c(Cl)cccc23)c1	inactive
CCOC(=O)c1ccccc1NC(=O)c1cc(-c2cc(OC)c(OC)c(OC)c2)nc2ccccc12	inactive
COc1cc(-c2cc(C(=O)Nc3cccc(C(=O)N(C)C)c3)c3ccccc3n2)cc(OC)c1OC	inactive
COc1ccc2c(c1OC)C(=O)N1c3ccccc3C(=O)N(Cc3ccccc3Br)C21 (configuration not stated)	inactive
COc1ccc2nc(-c3cc(OC)c(OC)c(OC)c3)cc(C(=O)NCC(=O)Nc3ccc(C(C)=O)cc3)c2c1	active
COc1cc(-c2cc(C(=O)NCC(=O)Nc3ccc(C(C)=O)cc3)c3cc(F)ccc3n2)cc(OC)c1OC	inactive
COc1ccc2c(c1OC)C(=O)N1c3ccccc3C(=O)N(Cc3ccncc3)C21 (configuration not stated)	inactive
COc1ccc2c(c1OC)C(=O)N1c3ccccc3C(=O)N(Cc3ccccc3C)C21 (configuration not stated)	inactive
CCOC(=O)c1ccc(NC(=O)c2cc(-c3cc(OC)c(OC)c(OC)c3)nc3ccccc23)cc1	inactive
COc1cc(-c2cc(C(=O)Nc3cccc(-c4nn[nH]n4)c3)c3ccccc3n2)cc(OC)c1OC	inactive
COc1ccc2c(c1OC)C(=O)N1c3ccccc3C(=O)N(Cc3ccc(C)cc3C)C21 (configuration not stated)	inactive
COc1ccc2c(c1OC)C(=O)N1c3ccccc3C(=O)N(Cc3cccc(Br)c3)C21 (configuration not stated)	inactive
CCOC(=O)c1cccc(NC(=O)CNC(=O)c2cc(-c3cc(OC)c(OC)c(OC)c3)nc3ccc(Br)cc23)c1	active
COc1cc(-c2cc(C(=O)NCC(=O)Nc3cccc(C(C)=O)c3)c3cc(C)ccc3n2)cc(OC)c1OC	inactive

From PubChem BioAssay AID651642 (Sanford-Burnham Center for Chemical Genomics, 2012)
